Bioassay records as filed in PubChem BioAssay.
A selection: hits, their analogues and other compounds. The true share with any hit is near 1%.
sEH act – soluble epoxide hydrolase (human) activation. P34913. purified human sEH enzymatic activity, activator screen. activation, % at 2 µM. 91,000 compounds, 0.04% hits. AID 717; in the data active = activation above about 37%
Target sequence (P34913 whole entry, looked up): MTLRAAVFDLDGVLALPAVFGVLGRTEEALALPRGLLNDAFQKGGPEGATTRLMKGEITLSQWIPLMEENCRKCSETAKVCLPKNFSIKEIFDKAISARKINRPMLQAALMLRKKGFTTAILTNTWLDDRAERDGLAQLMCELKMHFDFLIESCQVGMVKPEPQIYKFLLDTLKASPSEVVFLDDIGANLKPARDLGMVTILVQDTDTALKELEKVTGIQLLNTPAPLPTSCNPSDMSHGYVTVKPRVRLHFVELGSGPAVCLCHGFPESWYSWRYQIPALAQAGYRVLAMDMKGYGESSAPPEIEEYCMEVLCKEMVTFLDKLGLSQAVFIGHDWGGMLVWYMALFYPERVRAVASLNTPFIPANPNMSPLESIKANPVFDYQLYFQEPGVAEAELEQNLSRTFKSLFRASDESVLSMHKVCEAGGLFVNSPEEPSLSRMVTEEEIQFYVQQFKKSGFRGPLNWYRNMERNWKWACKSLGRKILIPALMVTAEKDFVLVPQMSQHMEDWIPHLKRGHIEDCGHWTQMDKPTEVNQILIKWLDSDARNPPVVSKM
SDO1 yeast rescue – restores growth of sdo1-depleted yeast; S. cerevisiae sdo1-depleted JHY4D growth rescue, OD600 30 h; active compounds read high; pdr5 snq2 efflux-pump mutant strain; z-score at 10 µM; 140,000 compounds, 0.21% hits;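 active = z-score above 3 at both the 24 hr and the 30 hr optical density reads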
MRP reversal – reverses drug resistance mediated by MRP | H69AR cells + 2 uM doxorubicin, CellTiter-Glo, 72 h | differential viability (reversal), % at 10 µM | 85,000 compounds, 0.04% hits;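 active = viability drop by adding the cancer drug above about 55%, with treated viability meeting a 40% cutoff, limit read from the data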;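 note: larger differential means the compound sensitizes cells more to doxorubicin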
sEH inh – blocks human soluble epoxide hydrolase activity; 91,000 compounds, 0.34% hits; AID 707; inhibition, % at 2 µM; P34913; recombinant human sEH enzymatic activity assay; in the data active = inhibition above about 80%
MRP1 act – activators of MRP-1; AID 799; viability increase, % at 10 µM; H69AR cells + doxorubicin, viability rescue, CellTiter-Glo; 140,000 compounds, 0.61% hits;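 active = viability gain under doxorubicin at or above a set limit, the compound median plus 3 SD, cut at about 4.7% in these data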;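 note: MRP-1 overexpressing cells given doxorubicin 25 µM after compound pretreatment; 18-22 h compound pretreatment then 72 h with doxorubicin before readout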
Phagocytosis inh – inhibitors of macrophage phagocytosis. J774A.1 macrophage IgG-bead phagocytosis, imaging. inhibition, % at 5 µM. 110,000 compounds, 0.07% hits;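 active = inhibition above the mean of the plate negative controls plus 5 SD, cut at about 13% in these data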;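 note: phagocytic index as fraction of beads internalized from green versus red external bead signal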
sdo1 rescue conf – SDO1-depleted yeast growth rescue confirmation | shares compounds with SDO1 yeast rescue | S. cerevisiae JHY4D (SDO1-depleted) growth rescue, OD600, 30 h; active compounds read high; efflux-deficient strain, SNQ2 and PDR5 mutated | OD recovery (concentration not given with the values) | 440 compounds, 44% hits | AID 949;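 active = yeast growth recovered at 30 hours, either rising with dose fitted slope above 0.001 or with average optical density gain above 0.07, some results past the limit were not filed as active; inactive = growth falling with dose or no effect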
Numbers stand for hits; i = inactive; nt = not tested or not shown.

SMILES	sEH act	SDO1 yeast rescue	MRP reversal	sEH inh	MRP1 act	Phagocytosis inh	sdo1 rescue conf
O=C(c1cccs1)N1N=C(c2ccccc2)CC1c1ccccc1 (stereo unspecified)	i	i	nt	i	i	i	nt
COc1cccc2c1OCC/C2=N\NC(=O)COc1ccc(C)cc1	nt	i	nt	nt	i	i	i
CCN(CCNC(=O)C1CCN(Cc2nc(-c3cccc(Cl)c3)oc2C)CC1)c1ccccc1	i	i	i	89.8	i	i	nt
COc1ccc(-n2c(SC3CCOC3=O)nc3ccccc32)cc1 (stereo unspecified)	nt	i	i	nt	i	i	nt
COc1cc(C(=O)OCCNC(=O)c2ccncc2)cc(OC)c1OC	nt	i	nt	nt	i	i	nt
Cn1c(=O)c2c(nc(NC3CCCCC3)n2CC(O)COc2ccccc2)n(C)c1=O (stereo unspecified)	i	i	i	i	i	i	nt
COc1ccc(C2C(C(=O)c3sc(C)nc3C)=C(O)C(=O)N2CCCn2ccnc2)cc1 (stereo unspecified)	nt	nt	i	nt	nt	nt	nt
O=[N+]([O-])c1ccccc1/C=N/Nc1nnc(-c2ccccc2)c(-c2ccccc2)n1	nt	i	nt	nt	i	i	nt
O=C(NNS(=O)(=O)c1ccc([N+](=O)[O-])cc1)c1cnn(-c2ccccc2)c1-n1cccc1	i	i	nt	i	i	nt	nt
CSc1nsc(SC)c1C(=O)N1CCN(S(=O)(=O)c2ccc(C)cc2)C1C (stereo unspecified)	i	3.85	i	i	i	nt	i
Cc1ccc2c(C)nc(/N=C(\N)NC(=O)N3c4ccccc4Sc4ccccc43)nc2c1	nt	i	nt	nt	11	i	nt
S=C(NCCc1ccccc1)NC1CCCCCC1	i	i	nt	i	i	i	nt
CCOC(=O)Cc1csc(NC(=S)NC(=O)c2ccc(Cl)cc2)n1	i	i	nt	i	i	i	nt
COC(=O)C1(C(=O)OC)NOC2C(=O)N(c3ccccc3)C(=O)C21 (stereo unspecified)	i	7.77	nt	i	i	i	0.0924
Cc1cc(C)c(-c2csc(NC(=O)COC(=O)c3ccc4c(c3)OCO4)n2)c(C)c1	nt	i	nt	nt	i	i	i
COc1ccc(OCC(O)Cn2c(Nc3ccccc3)nc3c2c(=O)n(C)c(=O)n3C)cc1 (stereo unspecified)	nt	i	i	nt	i	i	0.0518
COCCN1C(=O)C(O)=C(C(=O)c2ccco2)C1c1cccc(Oc2ccccc2)c1 (stereo unspecified)	i	9.03	i	i	i	i	0.0761
CCCCn1c(-c2ccccc2)nc2c(=O)n(C)c(=O)[nH]c21	i	i	i	i	i	i	nt
COc1ccc(OCCNC(=O)/C=C/c2ccc([N+](=O)[O-])cc2)cc1	nt	15	nt	nt	i	i	i
Cc1cccc2cc(COC(=O)c3ccccn3)c(=O)[nH]c12	nt	i	i	nt	i	i	nt
COc1ccc(C(=O)N2CCCC(C(=O)N3CCCCCC3)C2)cc1 (stereo unspecified)	i	4.2	i	i	i	i	i
O=C(COC(=O)c1cccc2ccccc12)NCCCc1ccccc1	nt	11	nt	nt	i	i	i
O=C(CN1C2=NCCN2c2ccccc21)c1ccc(Br)s1	nt	i	nt	nt	i	i	nt
CCC(C)[C@@H](NC(=O)OC(C)(C)C)c1nnc(S(=O)(=O)Cc2cccc(C)c2)o1 (stereo partly specified)	i	5.6	i	i	i	i	0.11
O=C(NCCN1CCOCC1)c1ccc2c(c1)N(Cc1ccccc1)C(=O)CS2	i	i	i	i	i	i	nt
SMILES	sEH act	SDO1 yeast rescue	MRP reversal	sEH inh	MRP1 act	Phagocytosis inh	sdo1 rescue conf
CCOc1ncccc1C(=O)OCC(=O)Nc1ccc(-c2nc3ccc(C)cc3s2)cc1	nt	i	nt	nt	i	i	i
Cn1c(=O)c2c(ncn2CC(=O)N2CCN(c3cccc(Cl)c3)CC2)n(C)c1=O	i	14	i	i	i	i	i
COc1ccc(S(=O)(=O)N2CCCC(C(=O)Nc3cccc(C(C)=O)c3)C2)cc1 (stereo unspecified)	i	i	i	i	i	i	i
O=C(NNc1cc(N2CCOCC2)nc(N2CCOCC2)n1)C12CC3CC(CC(C3)C1)C2	nt	i	nt	nt	i	i	nt
CC(C)NC(=O)c1ccc(-c2ccc(Cl)c(C(F)(F)F)c2)o1	i	i	i	i	i	i	nt
COc1ccccc1OCc1ccc(C(=O)N2N=C(C(F)F)CC2(O)C(F)F)o1 (stereo unspecified)	i	i	nt	i	i	i	nt
Cc1nc(/N=C(\N)Nc2ccccc2)nc2ccccc12	i	i	i	i	i	nt	nt
CC1=C(C(=O)NCc2ccco2)C2(CCC(C)CC2)OC1=O (stereo unspecified)	i	i	i	i	i	i	nt
COc1ccc(C2C(C#N)=C(N)SC(N)=C2C#N)cc1OC	i	i	i	i	i	i	nt
COc1ccc(S(=O)(=O)Cc2ccc(C(=O)N3CCN(C4CCCCC4)CC3)o2)cc1	i	i	i	i	i	i	nt
COc1cc(CC(=O)NCCc2ccc(S(N)(=O)=O)cc2)cc(OC)c1OC	i	i	nt	i	i	i	nt
O=C(CSc1nnc(-c2ccc(S(=O)(=O)N3CCCC3)cc2)o1)NCc1ccco1	i	i	i	i	i	i	i
Cc1nn(Cc2ccc(Cl)cc2Cl)c(C)c1NC(=O)c1ccc(COc2cc(Cl)ccc2Cl)o1	i	i	nt	i	5.6	nt	nt
CN(C)c1nc(OCCNC(=O)Nc2ccccc2)nc(N2CCOCC2)n1	i	i	i	i	i	i	nt
CSCC[C@H](NC(=O)OC(C)(C)C)c1nnc(SCC(N)=O)o1	i	9.56	i	i	i	i	0.0458
Cc1ccc(-c2nnn(CC(=O)N(c3ccccc3)C(C(=O)NCC3CCCO3)c3ccc(Cl)cc3)n2)cc1 (stereo unspecified)	i	i	nt	i	i	nt	nt
COc1ccc(S(=O)(=O)N2CCC(C(=O)Nc3cccc(Cl)c3)CC2)cc1OC	i	i	nt	i	i	i	nt
CCOC(=O)C(NC(=O)OC(C)C)(Nc1nccs1)C(F)(F)F (stereo unspecified)	i	13.3	i	i	i	i	0.0884
O=C(CSc1nnc(CNc2cccc(Cl)c2)o1)OC1CCCCC1	i	11.6	i	i	i	nt	0.09
Cc1nc2ccccn2c1C(=O)NCCCN1CCOCC1	i	i	i	i	i	i	0.0889
CC(Oc1ccc(Cl)cc1Cl)c1nc(-c2ccc(NC(=O)c3ccco3)cc2)no1 (stereo unspecified)	i	i	i	i	i	i	nt
COC(=O)c1cc2c(s1)-c1ccccc1OC2	44	i	i	i	i	i	nt
COc1cccc(NC(=S)NNC(=O)C(C)n2nc(C)c([N+](=O)[O-])c2C)c1 (stereo unspecified)	i	4.03	nt	i	i	nt	i
CS(=O)(=O)N1CCC(C(=O)N2CCc3ccccc3C2)CC1	38.6	i	i	i	i	i	nt
